Results filed as inconclusive are left out. Activity calls are given as the source filed them. Unless noted, calls follow the shape of the dose curve; as a rule, active = well fitted curve in the direction sought with a large enough effect; inconclusive = small, poorly fitted or top-dose-only effect, or another doubt; inactive = no such curve, though single readings can be large; an effect the other way counts as inactive or inconclusive.
Legend:
[1] = target: Lysosomal acid glucosylceramidase (Homo sapiens) (UniProt P04062); experiment: Glucocerebrosidase-p2 (AID 348; in the data active = potency below about 10 µM; also: potency is read from the fitted curve at half-maximal effect); conditions: purified GBA, blue fluorogenic substrate, 40 min
Summary of the method: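 Compounds titrated from 0.6 nM upwards against 0.2 nM enzyme in pH 5.9 citric acid/KH2PO4, taurocholate, tween-20; blue fluorogenic substrate 80 uM, 40 min room temperature, stopped and read Ex 365/Em 440 for AC50.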

[2] = AP1 Signaling Pathway (AID 357; active = well fitted curve in either direction with a large enough effect, not every such curve was filed as active;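 also: ME-180 reporter cells stimulated with EGF at its EC50 level; % is scaled to controls: 0 for no effect and ±100 for the full control effect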); conditions: ME-180 AP-1-bla reporter, EGF-induced, beta-lactamase ratio, 5 h; at 7.69 µM (top of the series) unless noted
Summary of the method: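 First, ME-180 AP-1-bla cells were cultured overnight at 37 °C in low-serum Opti-MEM. Next, titrated compounds with EC50 EGF were incubated 5 hours. Finally, CCF4 was added for 2.5 hours and the 460/530 nm ratio recorded.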

[3] = target: Cytochrome P450 1A2 (Homo sapiens) (UniProt P05177); experiment: p450-cyp1a2 (AID 410; calls by dose curve; also: potency is read from the fitted curve at half-maximal effect;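 as to activity change, negative = inhibition: -100% = full effect of reference inhibitor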)
Summary of the method: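 Luminescent readout of luciferin formed from Luciferin-ME by human CYP1A2; data normalized against complete inhibition by 57 uM furafylline. Enzyme 20nM, substrate 100uM at Km, 100mM KPO4 buffer, 60 min reaction at room temperature.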

[4] = NFAT Signaling Pathway (AID 444; active = well fitted curve in either direction with a large enough effect, not every such curve was filed as active;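 also: carbachol stimulus at about its EC50 of 1 µM final; % is scaled to controls: 0 for no effect and ±100 for the full control effect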); conditions: Jurkat NFAT-bla M1, carbachol, beta-lactamase ratio, 5 h; at 7.69 µM (top of the series) unless noted
Summary of the method: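 Jurkat cells with NFAT-driven β-lactamase reporter and co-expressed M1 receptor, stimulated with carbachol (final 1 uM, ~EC50), compound titration, 5 h at 37 °C. CCF4 loaded 1 h at RT; 460/530 nm ratio gave %activity and AC50.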

[5] = Stat Signaling Pathway (AID 446; active = well fitted curve in either direction with a large enough effect, not every such curve was filed as active;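 also: ME-180 cervical cancer cells given 40 pM IL-6 alongside compound; SIE-controlled beta-lactamase reporter measured as 460/530 nm FRET emission ratio; % is scaled to controls: 0 for no effect and ±100 for the full control effect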); conditions: ME-180 SIE beta-lactamase reporter, IL-6 stimulated, 5 h; at 7.69 µM (top of the series) unless noted
Summary of the method: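 ME-180 cells carrying a SIE-driven beta-lactamase reporter are stimulated with 40 pM IL-6 for 5 h at 37C in the presence of compound. The 460/530 nm FRET substrate ratio is read after 2.5 h at RT. Data are normalised to 300 pM IL-6 and to 125 nM JAK inhibitor controls.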

[6] = target: Glucocorticoid receptor (Homo sapiens) (UniProt P04150); experiment: GR-GFP Redistribution (AID 450;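 active = compounds whose dose series gives a full or clear partial fitted curve of increased nuclear translocation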; also: potency is read from the fitted curve at half-maximal effect); conditions: U2OS GR-GFP nuclear translocation, laser cytometry, 2 h
[7] = target: Glucocorticoid receptor (Homo sapiens) (UniProt P04150); experiment: GR-EFC Redistribution (AID 451; calls by dose curve; also: potency is read from the fitted curve at half-maximal effect); conditions: CHO-K1 GR-EFC translocation, beta-gal luminescence, 2 h
Summary of the method: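 CHO-K1 cells expressing nuclear EA and GR-ED fragments of b-gal; compounds titrated up to 46 uM final, 2 h at 37 C. GR nuclear translocation read as complemented b-gal luminescence after 1 h RT detection.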

[8] = target: Cytochrome P450 3A4 (Homo sapiens) (UniProt P08684); experiment: qHTS Assay for Activators of Cytochrome P450 3A4 (AID 885); also: nearly all actives have a fitted effect of over 65% in size
Summary of the method: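 Human CYP3A4 (20 nM) with Luciferin-PPXE at 25 uM (its KM) in 200 mM KPO4; 10 min compound preincubation, then NADPH regeneration and 60 min reaction at RT. Luciferin read by luminescence; normalized to 57 uM ketoconazole full inhibition.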

[9] = target: Dual specificity protein kinase CLK4 (Homo sapiens) (UniProt Q9HAZ1); experiment: qHTS Assay for Inhibitors of CDC-like Kinase 4 (Kinase-Glo Assay) (AID 1770); also: % is scaled to controls: 0 for no effect and ±100 for the full control effect; nearly all actives have a fitted effect of over 65% in size
Summary of the method: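 Recombinant human Clk4 (25 nM) phosphorylated RS repeat peptide (100 uM) with 1 uM ATP in Tris pH 7.5/MgCl2/EGTA/DTT/Triton buffer for 4.5 h at room temperature. Residual ATP was quantified by Kinase-Glo luciferase luminescence.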

[10] = target: Dual specificity protein kinase CLK4 (Homo sapiens) (UniProt Q9HAZ1); experiment: qHTS Assay for Inhibitors of CDC-like Kinase 4 (ADP-Glo Assay) (AID 1771); also: % is scaled to controls: 0 for no effect and ±100 for the full control effect; nearly all actives have a fitted effect of over 70% in size
Summary of the method: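 Luminescence from ADP-Glo reports ADP produced by 25 nM Clk4 acting on 100 uM RS repeat peptide with 1 uM ATP over 1 hr at room temperature; residual ATP is depleted before ADP is converted to ATP for detection.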

[11] = target: Dual specificity protein kinase CLK4 (Homo sapiens) (UniProt Q9HAZ1); experiment: qHTS Assay for Inhibitors of CDC-like Kinase 4 (ADP-FP Assay) (AID 1795); also: % is scaled to controls: 0 for no effect and ±100 for the full control effect; nearly all actives have a fitted effect of over 60% in size
Summary of the method: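 Recombinant human Clk4 (6.25 nM) phosphorylated RS repeat peptide (100 uM) with 1 uM ATP in Tris pH 7.5/MgCl2/EGTA/DTT/Triton buffer for one hour. ADP was quantified by Transcreener competitive fluorescence polarization against an ADP calibration curve.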

[12] = target: Ubiquitin carboxyl-terminal hydrolase 1 (Homo sapiens) (UniProt O94782); experiment: Inhibitors of USP1/UAF1: Pilot qHTS (AID 504865);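 also: rhodamine fluorescence freed from ubiquitin-rhodamine substrate followed over time; top concentration of the series differs between compounds; % is scaled to controls: 0 for no effect and ±100 for the full control effect; nearly all actives have a fitted effect of over 35% in size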
Summary of the method: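 USP1/UAF1 complex (1nM) preincubated with compound 15 min at room temperature, then Ub-Rho substrate (150nM final) added. Fluorescence read kinetically at 480/540 nm, 6 reads every 60 seconds. Buffer: 50mM HEPES pH 7.8, 0.5mM EDTA, 0.1 mg/ml BSA, 1mM TCEP, 0.01% Tween-20.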

[13] = Counterscreen qHTS for small molecule stabilizers of the endoplasmic reticulum resident proteome: GLuc-NoTag assay (AID 1508627);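 also: SH-SY5Y cells given compound then 100 nM thapsigargin to empty ER calcium; 0% = thapsigargin alone and -100% = DMSO vehicle control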
Summary of the method: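 SH-SY5Y cells stably expressing constitutively secreted GLuc without SERCaMP tag, exposed to compound for 19 hr, then to 100 nM thapsigargin for 4 hr at 37C. Medium luciferase was read by coelenterazine luminescence without lysis.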

[14] = Cell Viability qHTS for small molecule stabilizers of the endoplasmic reticulum resident proteome (AID 1508629); conditions: cell viability counter-screen, 100 nM thapsigargin for final 4 h;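 also: human SH-SY5Y neuroblastoma cells carrying the GLuc-SERCaMP reporter; compound exposure about 46 h in total before the viability read; % is scaled to controls: 0 for no effect and ±100 for the full control effect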
[15] = target: Mitogen-activated protein kinase 10 (Mus musculus) (UniProt Q61831); experiment: JNK3 AlphaScreen Assay (AID 530; active = well fitted curve in either direction with a large enough effect, not every such curve was filed as active)
Summary of the method: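 Pre-activated (IL-1β/TNFα) JNK3 in HepG2 lysates phosphorylates biotin-GST-cJun(1-79), 10 uM ATP; anti-phospho-cJun(Ser73) AlphaScreen read at room temperature, pH 7.6 Tris buffer. Compounds pre-incubated 15 min as titrations.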

[16] = target: Cytochrome P450 3A4 (Homo sapiens) (UniProt P08684); experiment: qHTS Assay for Inhibitors and Substrates of Cytochrome P450 3A4 (AID 884); also: potency is read from the fitted curve at half-maximal effect; nearly all actives have a fitted effect of over 50% in size
Summary of the method: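 20 nM human CYP3A4 with 25 uM Luciferin-PPXE (at KM) in 200 mM KPO4, preincubated 10 min with compound; NADPH regeneration started a 60 min RT reaction. Luciferin detected by luminescence, normalized to 57 uM ketoconazole as full inhibition.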

[17] = qHTS Assay for Lipid Storage Modulators (AID 1519; calls by dose curve); conditions: Drosophila S3 cells, BODIPY lipid droplet/cell ratio, laser cytometry, cells loaded with oleic acid; for activity change, negative = inhibition: at 57.5 µM (top of the series)
Summary of the method: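 Cells seeded at 5,000 per well were treated with compounds over a concentration series and loaded with oleic acid (400 uM, as added). Lipid droplet fluorescence (488 nm excitation, 500-530 nm channel) was read by laser-scanning cytometry and normalized to 20 uM Triacsin C.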

[18] = Confirmatory qHTS for small molecule stabilizers of the endoplasmic reticulum resident proteome: Secreted ER Calcium Modulated Protein (SERCaMP) assay (AID 1508628); also: nearly all actives have a fitted effect of over 40% in size; also: potency is read from the fitted curve at half-maximal effect
Summary of the method: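 SH-SY5Y cells stably expressing GLuc-SERCaMP, treated 16 h with compound (primary 1.53, 7.67, 38.3 uM; confirmation 11 concentrations, up to 76.6 uM), then 100 nM thapsigargin for 4 h. Secreted Gaussia luciferase in medium read by coelenterazine luminescence.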

[19] = target: 3',5'-cyclic-AMP phosphodiesterase 4B (Homo sapiens) (UniProt Q07343); experiment: qHTS Assay for Inhibitors of PDE-IV (AID 607; active = well fitted activation curve with a large enough effect in the main read-out, with a control signal flat, not every such curve was filed as active; also: % of control where 0% means no effect)
Summary of the method: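 HEK293 ACTOne cells with CNG channel (1000/well), endogenous PDE4; membrane potential dye, compounds up to 22.9 uM final. Fluorescence Ex 535/Em 590; RO 20-1724 (100 uM final) as reference.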

[20] = qHTS Assay for Identification of Small Molecule Agonists for Hypoxia Response Element Signaling Pathway (AID 914; active = well fitted activation curve with a large enough effect in the signal ratio, with a control signal flat, not every such curve was filed as active; the % refers to the signal ratio; also: % of control where 0% means no effect); conditions: ME-180 (cervical carcinoma) HRE-bla reporter, beta-lactamase ratio, CoCl2, 17 h; activation: stronger effect = higher value
Summary of the method: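 Positive modulation of EC50 CoCl2-induced hypoxia response element signaling is measured in ME-180 cells with a beta-lactamase reporter. Compounds are titrated, incubation runs 17 hours, and %Activity derives from the blue/green ratio.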

[21] = measured here: cell count channel max response
[22] = measured here: lipid channel max response

Sequence of Cytochrome P450 3A4 (Homo sapiens) (P08684 whole entry, looked up): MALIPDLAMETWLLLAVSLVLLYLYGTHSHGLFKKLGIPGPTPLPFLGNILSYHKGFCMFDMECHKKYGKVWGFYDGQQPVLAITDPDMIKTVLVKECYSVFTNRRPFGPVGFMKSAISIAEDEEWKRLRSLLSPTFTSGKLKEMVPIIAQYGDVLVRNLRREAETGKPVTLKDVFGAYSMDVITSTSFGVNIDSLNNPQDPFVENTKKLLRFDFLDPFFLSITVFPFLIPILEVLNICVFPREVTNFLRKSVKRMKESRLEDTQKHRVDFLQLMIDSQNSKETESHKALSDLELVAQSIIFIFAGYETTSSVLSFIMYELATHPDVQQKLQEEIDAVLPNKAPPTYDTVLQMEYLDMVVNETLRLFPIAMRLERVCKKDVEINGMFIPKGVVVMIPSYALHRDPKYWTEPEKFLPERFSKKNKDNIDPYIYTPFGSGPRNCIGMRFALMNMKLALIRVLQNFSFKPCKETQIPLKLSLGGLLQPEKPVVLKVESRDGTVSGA
Sequence of Cytochrome P450 1A2 (Homo sapiens) (P05177 whole entry, looked up): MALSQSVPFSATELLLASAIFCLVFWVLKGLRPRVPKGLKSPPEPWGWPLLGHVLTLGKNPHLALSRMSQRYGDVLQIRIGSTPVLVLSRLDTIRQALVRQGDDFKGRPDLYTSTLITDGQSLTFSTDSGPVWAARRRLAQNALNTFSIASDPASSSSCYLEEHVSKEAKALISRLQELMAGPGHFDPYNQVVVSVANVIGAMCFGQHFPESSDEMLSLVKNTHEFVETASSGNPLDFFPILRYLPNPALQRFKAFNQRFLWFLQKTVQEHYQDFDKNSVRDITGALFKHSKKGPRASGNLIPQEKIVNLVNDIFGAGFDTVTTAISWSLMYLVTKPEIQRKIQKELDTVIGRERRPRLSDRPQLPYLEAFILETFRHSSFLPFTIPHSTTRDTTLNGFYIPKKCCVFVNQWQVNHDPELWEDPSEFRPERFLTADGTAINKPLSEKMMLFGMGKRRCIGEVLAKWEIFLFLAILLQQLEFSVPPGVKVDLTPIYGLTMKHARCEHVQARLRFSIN
Sequence of Dual specificity protein kinase CLK4 (Homo sapiens) (Q9HAZ1 whole entry, looked up): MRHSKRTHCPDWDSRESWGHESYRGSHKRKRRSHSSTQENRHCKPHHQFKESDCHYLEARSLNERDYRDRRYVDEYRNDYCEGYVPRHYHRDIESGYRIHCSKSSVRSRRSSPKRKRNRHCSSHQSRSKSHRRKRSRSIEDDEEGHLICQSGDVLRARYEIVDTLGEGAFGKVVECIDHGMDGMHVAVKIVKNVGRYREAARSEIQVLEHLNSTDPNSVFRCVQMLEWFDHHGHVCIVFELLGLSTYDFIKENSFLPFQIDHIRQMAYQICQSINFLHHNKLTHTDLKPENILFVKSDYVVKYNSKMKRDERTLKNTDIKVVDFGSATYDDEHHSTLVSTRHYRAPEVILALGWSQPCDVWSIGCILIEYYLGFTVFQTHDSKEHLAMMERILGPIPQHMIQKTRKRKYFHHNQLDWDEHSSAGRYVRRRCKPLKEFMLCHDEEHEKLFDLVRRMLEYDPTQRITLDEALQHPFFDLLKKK
Sequence of Glucocorticoid receptor (Homo sapiens) (P04150 whole entry, looked up, the tested form may be a part): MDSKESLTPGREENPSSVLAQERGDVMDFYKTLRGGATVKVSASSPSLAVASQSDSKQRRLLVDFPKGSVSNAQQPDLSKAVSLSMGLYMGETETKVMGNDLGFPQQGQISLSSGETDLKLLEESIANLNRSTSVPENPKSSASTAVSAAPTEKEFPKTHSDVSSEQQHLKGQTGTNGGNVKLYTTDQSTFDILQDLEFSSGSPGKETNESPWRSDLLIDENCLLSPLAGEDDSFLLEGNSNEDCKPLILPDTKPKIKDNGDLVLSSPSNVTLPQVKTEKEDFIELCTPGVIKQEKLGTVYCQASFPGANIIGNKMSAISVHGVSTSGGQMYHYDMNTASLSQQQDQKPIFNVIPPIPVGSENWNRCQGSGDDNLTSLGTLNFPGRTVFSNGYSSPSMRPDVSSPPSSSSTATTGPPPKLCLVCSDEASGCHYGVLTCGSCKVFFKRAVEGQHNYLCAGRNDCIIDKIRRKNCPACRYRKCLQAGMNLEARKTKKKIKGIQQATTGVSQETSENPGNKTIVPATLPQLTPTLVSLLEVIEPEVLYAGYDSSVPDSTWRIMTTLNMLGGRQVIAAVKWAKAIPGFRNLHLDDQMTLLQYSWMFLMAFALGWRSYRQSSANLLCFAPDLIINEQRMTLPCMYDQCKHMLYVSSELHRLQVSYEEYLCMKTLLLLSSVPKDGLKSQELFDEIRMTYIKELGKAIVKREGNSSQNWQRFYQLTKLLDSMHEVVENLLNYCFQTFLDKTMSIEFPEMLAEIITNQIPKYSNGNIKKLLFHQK
Sequence of Ubiquitin carboxyl-terminal hydrolase 1 (Homo sapiens) (O94782 whole entry, looked up): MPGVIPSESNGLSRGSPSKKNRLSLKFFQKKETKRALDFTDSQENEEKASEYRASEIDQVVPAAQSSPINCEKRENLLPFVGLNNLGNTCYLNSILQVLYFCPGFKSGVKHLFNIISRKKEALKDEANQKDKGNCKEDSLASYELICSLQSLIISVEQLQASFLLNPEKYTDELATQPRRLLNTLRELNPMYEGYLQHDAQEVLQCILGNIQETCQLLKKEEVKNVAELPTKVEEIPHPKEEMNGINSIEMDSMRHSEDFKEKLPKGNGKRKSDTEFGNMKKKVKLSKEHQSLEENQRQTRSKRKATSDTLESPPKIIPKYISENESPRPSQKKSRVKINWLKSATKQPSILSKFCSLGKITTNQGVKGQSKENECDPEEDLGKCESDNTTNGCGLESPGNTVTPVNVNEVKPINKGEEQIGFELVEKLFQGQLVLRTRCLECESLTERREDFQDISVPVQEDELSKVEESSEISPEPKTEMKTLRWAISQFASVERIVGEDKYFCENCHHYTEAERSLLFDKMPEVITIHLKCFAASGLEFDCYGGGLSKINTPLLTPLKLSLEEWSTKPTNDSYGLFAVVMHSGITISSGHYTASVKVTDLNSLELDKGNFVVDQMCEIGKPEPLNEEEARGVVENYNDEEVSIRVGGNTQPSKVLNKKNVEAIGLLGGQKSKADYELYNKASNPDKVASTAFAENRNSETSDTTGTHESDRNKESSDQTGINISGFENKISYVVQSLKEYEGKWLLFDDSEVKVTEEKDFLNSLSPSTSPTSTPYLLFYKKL
Sequence of Lysosomal acid glucosylceramidase (Homo sapiens) (P04062 whole entry, looked up): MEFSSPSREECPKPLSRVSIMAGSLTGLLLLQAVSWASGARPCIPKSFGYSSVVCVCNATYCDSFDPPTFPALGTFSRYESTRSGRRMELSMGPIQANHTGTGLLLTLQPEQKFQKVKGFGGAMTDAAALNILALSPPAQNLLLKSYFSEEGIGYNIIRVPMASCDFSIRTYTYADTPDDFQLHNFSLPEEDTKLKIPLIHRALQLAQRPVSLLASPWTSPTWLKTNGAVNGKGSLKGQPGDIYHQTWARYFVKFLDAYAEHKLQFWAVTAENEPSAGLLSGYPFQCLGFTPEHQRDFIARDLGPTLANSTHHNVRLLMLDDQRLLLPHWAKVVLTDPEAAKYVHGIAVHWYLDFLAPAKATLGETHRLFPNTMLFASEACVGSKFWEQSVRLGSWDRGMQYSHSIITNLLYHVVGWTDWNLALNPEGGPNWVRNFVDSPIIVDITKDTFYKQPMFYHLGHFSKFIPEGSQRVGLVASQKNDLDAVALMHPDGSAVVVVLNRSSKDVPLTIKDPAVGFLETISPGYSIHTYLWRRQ
Sequence of 3',5'-cyclic-AMP phosphodiesterase 4B (Homo sapiens) (Q07343 whole entry, looked up): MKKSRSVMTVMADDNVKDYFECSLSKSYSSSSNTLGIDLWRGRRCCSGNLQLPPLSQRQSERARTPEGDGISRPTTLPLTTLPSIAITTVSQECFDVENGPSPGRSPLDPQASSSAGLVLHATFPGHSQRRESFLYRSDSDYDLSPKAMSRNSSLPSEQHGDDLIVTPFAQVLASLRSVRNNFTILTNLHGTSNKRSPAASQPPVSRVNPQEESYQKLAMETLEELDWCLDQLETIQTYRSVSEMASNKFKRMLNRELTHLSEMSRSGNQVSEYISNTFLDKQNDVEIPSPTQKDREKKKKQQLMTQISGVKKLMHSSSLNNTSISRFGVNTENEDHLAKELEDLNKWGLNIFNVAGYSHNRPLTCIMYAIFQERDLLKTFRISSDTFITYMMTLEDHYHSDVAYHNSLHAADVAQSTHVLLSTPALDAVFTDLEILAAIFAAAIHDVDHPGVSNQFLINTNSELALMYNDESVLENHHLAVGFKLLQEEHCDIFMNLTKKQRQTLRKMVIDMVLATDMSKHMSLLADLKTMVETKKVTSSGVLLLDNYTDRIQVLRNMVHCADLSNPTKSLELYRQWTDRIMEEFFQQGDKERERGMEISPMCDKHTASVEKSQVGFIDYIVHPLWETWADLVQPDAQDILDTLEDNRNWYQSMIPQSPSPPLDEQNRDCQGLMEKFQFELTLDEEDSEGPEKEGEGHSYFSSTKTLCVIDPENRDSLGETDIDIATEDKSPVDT

## Cn1cc(-c2nc3cncnc3n(-c3ccccc3)c2=O)c2ccccc21
[1]
  Potency: > 11.4 µM (inactive)
[2]
  activity change, negative = inhibition: -24% (inactive)
[3]
  Potency: 1.58 µM (active)
[4]
  activity change, negative = inhibition: 11.2% (inactive)
[5]
  activity, negative = inhibition: -2.15% (inactive)
[6]
  Potency: > 9.22 µM (inactive)
[7]
  Potency: > 46 µM (inactive)
[8]
  Potency: inactive
[9]
  Potency: inactive
[10]
  Potency: inactive
[11]
  Potency: inactive
[12]
  Potency: inactive
[13]
  Potency: inactive

## CCCCCCCCCCCCc1ccccc1O
[14]
  max response: 11.8% (inactive)

## COc1ccc(CNc2ncnc3ccc(-c4cccc(C#N)c4)cc23)c(OC)c1
[3]
  Potency: 3.16 µM (active)
[4]
  activity change, negative = inhibition: 16.5% (inactive)
[5]
  activity, negative = inhibition: -11.5% (inactive)
[6]
  Potency: > 46 µM (inactive)
[7]
  Potency: > 46 µM (inactive)
[15]
  outcome: inactive
[16]
  Potency: 1.58 µM (active)
[8]
  Potency: inactive
[17]
  activity change, negative = inhibition: -0.414% (inactive)
[17]; [21]
  max response: -6.85%
[17]; [22]
  max response: -11.4%
[12]
  Potency: inactive
[18]
  Potency: 28.2 µM (active)

## O=C(c1cc(C(F)(F)F)cc(C(F)(F)F)c1)N1CCC2(CC1)CN(c1ccccn1)C2
[1]
  Potency: 0.37 µM (active)
[2]
  activity change, negative = inhibition: -8.97% (inactive)
[3]
  Potency: inactive
[5]
  activity, negative = inhibition: -17.5% (inactive)
[7]
  Potency: > 46 µM (inactive)
[15]
  outcome: inactive
[19]
  Potency: inactive
[18]
  Potency: inactive
[14]
  max response: -18% (inactive)

## CN1CCN(c2ncncc2-c2ccccc2C(F)(F)F)CC1
[1]
  Potency: > 11.4 µM (inactive)
[2]
  activity change, negative = inhibition: 1.62% (inactive)
[3]
  Potency: 31.6 µM (active)
[5]
  activity, negative = inhibition: 0.819% (inactive)
[6]
  Potency: > 46 µM (inactive)
[7]
  Potency: > 46 µM (inactive)
[15]
  outcome: inactive
[19]
  Potency: inactive
[8]
  Potency: inactive
[20]
  activation: 5.49% (inactive)
[17]
  activity change, negative = inhibition: 6.69% (inactive)
[17]; [21]
  max response: 25.9%
[17]; [22]
  max response: 29.8%
[9]
  Potency: inactive
[10]
  Potency: inactive
[11]
  Potency: inactive
[12]
  Potency: inactive
[14]
  max response: 18.7% (inactive)

## N#CCCn1c(=O)c(CCc2ccccc2)nc2cnc(OCc3ccccc3)nc21
[1]
  Potency: > 11.4 µM (inactive)
[2]
  activity change, negative = inhibition: -4.26% (inactive)
[3]
  Potency: 12.6 µM (active)
[4]
  activity change, negative = inhibition: -3.34% (inactive)
[5]
  activity, negative = inhibition: -0.503% (inactive)
[6]
  Potency: > 9.22 µM (inactive)
[7]
  Potency: > 46 µM (inactive)
[8]
  Potency: inactive
[18]
  Potency: 31.6 µM (active)

— PubChem BioAssay (NCATS)
